Source: the supplement of paper PMC9262897, “Low-cost anti-mycobacterial drug discovery using engineered E. coli” (Nature Communications, 2022)
Where a name gives a salt, the structure may show the parent alone. ± gives the standard deviation of the averaged measurements.

Legend:
Test in all cases: growth (OD600 after 10 h); higher = more growth (less inhibition)
[1] = system: E. coli TESEC Alr+ wild-type control; settings: compound 0.1 mM; raw OD600 reference: median of DMSO wells 0.241, cell-free background 0.041
Method: (§1)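 TESEC Mtb Alr E. coli, or the Alr+ wild-type control, in 384-well plates with Prestwick library compounds at 0.1 mM and 1% DMSO, across arabinose induction levels of 1E3 to 1E7 nM. Growth is read as OD600 after 10 h at 37 °C in triplicate biological replicates.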

[2] = system: E. coli TESEC Mtb Alr; settings: compound 0.1 mM
Method: as §1

[3] = system: E. coli TESEC Mtb Asd; settings: compound 0.1 mM
Method: (§2)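 TESEC E. coli strains in which the native enzyme is deleted and replaced by arabinose-inducible Mtb Asd, DapB, CysH or TrpD, each grown in its selective medium. Strains were screened against the Prestwick library at 0.1 mM and 1% DMSO in 384-well format at low and high arabinose induction. Growth is read as OD600 after 10 h in triplicate.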

[4] = system: E. coli TESEC Mtb DapB; settings: compound 0.1 mM
Method: as §2

[5] = system: E. coli TESEC Alr+ wild-type control; settings: compound 0.1 mM; raw OD600 reference: median of DMSO wells 0.49, cell-free background 0.052
Method: (§3)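 TESEC Mtb Alr E. coli (ΔaraC ΔtolC ΔentC Δalr ΔdadX, arabinose-inducible Mtb Alr) or the Alr+ wild-type control strain, grown in defined M9-fructose medium without D-alanine in 96-well plates with Prestwick library compounds at 0.1 mM and 1% DMSO. Low Alr induction is 0.1 µM arabinose and high induction is 10 mM arabinose.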

[6] = system: E. coli TESEC Mtb Alr; settings: compound 0.1 mM; remark: listed apart in the source
Method: as §3

[7] = arabinose 1000 nM, raw OD600 reference: median of DMSO wells 0.294, cell-free background 0.041
[8] = arabinose 10000 nM, raw OD600 reference: median of DMSO wells 0.264, cell-free background 0.041
[9] = arabinose 100000 nM, raw OD600 reference: median of DMSO wells 0.201, cell-free background 0.041
[10] = arabinose 1000000 nM, raw OD600 reference: median of DMSO wells 0.193, cell-free background 0.041
[11] = arabinose 10000000 nM, raw OD600 reference: median of DMSO wells 0.146, cell-free background 0.041
[12] = arabinose induction (level): High, raw OD600 reference: median of DMSO wells 0.331, cell-free background 0.041
[13] = arabinose induction (level): Low, raw OD600 reference: median of DMSO wells 0.417, cell-free background 0.041
[14] = arabinose induction (level): High, raw OD600 reference: median of DMSO wells […], cell-free background 0.041
[15] = arabinose induction (level): Low, raw OD600 reference: median of DMSO wells 0.227, cell-free background 0.041
[16] = arabinose 100 nM, raw OD600 reference: median of DMSO wells 0.413, cell-free background 0.052
[17] = arabinose 10000000 nM, raw OD600 reference: median of DMSO wells […], cell-free background 0.052

SMILES	growth [1]	growth [2, 7]	growth [2, 8]	growth [2, 9]	growth [2, 10]	growth [2, 11]	growth [3, 12]	growth [3, 13]	growth [4, 14]	growth [4, 15]	growth [5]	growth [6, 16]	growth [6, 17]
O=C(N/N=C/c1ccc([N+](=O)[O-])o1)c1ccc(O)cc1 [Nifuroxazide]	0.148 ± 0.0071	0.217 ± 0.018	0.0914 ± 0.0034	0.164 ± 0.022	0.0664 ± 0.0028	0.133 ± 0.0085	0.053 ± 0.00057	0.0519 ± 0.0049	0.0553 ± 0.0015	0.0557 ± 0.0021	0.0581 ± 0.0039	0.0646 ± 0.0031	0.0578 ± 0.0014
CCCCc1ccc2[nH]c(NC(=O)OC)nc2c1 [Parbendazole]	0.244 ± 0.01	0.307 ± 0.0063	0.277 ± 0.0036	0.213 ± 0.034	0.206 ± 0.0056	0.156 ± 0.0051	0.279 ± 0.015	0.435 ± 0.0069	0.208 ± 0.0058	0.279 ± 0.031	0.496 ± 0.038	0.4255 ± 0.003	0.374 ± 0.045
Cc1nc(=O)c2cc(CN(C)c3ccc(C(=O)N[C@@H](CCC(=O)O)C(=O)O)s3)ccc2[nH]1 [Raltitrexed]	0.229 ± 0.012	0.259 ± 0.0086	0.358 ± 0.013	0.171 ± 0.02	0.173 ± 0.0097	0.162 ± 0.0053	0.269 ± 0.05	0.4225 ± 0.0017	0.188 ± 0.015	0.198 ± 0.029	0.606 ± 0.055	0.409 ± 0.016	0.322 ± 0.011
CN1CCOC(c2ccccc2)c2ccccc2C1 (configuration not stated) [Nefopam hydrochloride]	0.218 ± 0.0081	0.294 ± 0.0068	0.263 ± 0.003	0.185 ± 0.012	0.157 ± 0.0087	0.157 ± 0.0035	0.187 ± 0.03	0.401 ± 0.045	0.186 ± 0.006	0.243 ± 0.036	0.543 ± 0.081	0.413 ± 0.014	0.327 ± 0.021
CCCCN(CCCC)CCCOC(=O)c1ccc(N)cc1 [Butacaine]	0.2003 ± 0.0014	0.284 ± 0.019	0.275 ± 0.01	0.181 ± 0.013	0.189 ± 0.0068	0.14 ± 0.0032	0.275 ± 0.029	0.445 ± 0.06	0.182 ± 0.0067	0.208 ± 0.016	0.474 ± 0.038	0.408 ± 0.013	0.337 ± 0.019
CCOC(=O)n1ccn(C)c1=S [Carbimazole]	0.239 ± 0.0029	0.297 ± 0.0079	0.27 ± 0.012	0.192 ± 0.0037	0.212 ± 0.0081	0.145 ± 0.0022	0.346 ± 0.079	0.284 ± 0.037	0.216 ± 0.011	0.239 ± 0.025	0.607 ± 0.05	0.424 ± 0.011	0.407 ± 0.0073
CCOC(=O)c1ccc(N)cc1 [Benzocaine]	0.249 ± 0.0072	0.324 ± 0.02	0.263 ± 0.0073	0.213 ± 0.011	0.182 ± 0.0029	0.1551 ± 0.0012	0.469 ± 0.013	0.453 ± 0.027	0.212 ± 0.013	0.24 ± 0.034	0.432 ± 0.0086	0.4093 ± 0.00068	0.323 ± 0.018
NCCCC[C@H](N[C@@H](CCc1ccccc1)C(=O)O)C(=O)N1CCC[C@H]1C(=O)O [Lisinopril]	0.257 ± 0.0039	0.304 ± 0.0053	0.251 ± 0.0067	0.213 ± 0.0063	0.177 ± 0.0033	0.159 ± 0.0064	0.35 ± 0.051	0.4 ± 0.031	0.212 ± 0.0046	0.316 ± 0.057	0.49 ± 0.035	0.41 ± 0.015	0.343 ± 0.0091
CCC(C)(C)c1ccc(CC(C)CN2C[C@@H](C)O[C@@H](C)C2)cc1 (some centres not stated) [Amorolfine hydrochloride]	0.0552 ± 0.0076	0.107 ± 0.0069	0.0519 ± 0.0014	0.0591 ± 0.0048	0.04143 ± 0.00023	0.0502 ± 0.0026	0.237 ± 0.052	0.284 ± 0.031	0.168 ± 0.02	0.197 ± 0.017	0.0891 ± 0.0055	0.0639 ± 0.0015	0.0533 ± 0.0014
